Reference: the supplement of paper PMC11018630
Structures can show the parent of a compound that is named as a salt. ± gives the standard deviation of the averaged measurements. In all, about 1,100 compounds were measured (“day of extracellular matrix detachment from plate”: median about 16, lowest 2% from about 10 on). Shown is part of a subset that was picked to be rich in the lowest values.

tested on: RDEB dermal fibroblasts EB71; experiment: day of extracellular matrix detachment from plate (days); higher = delayed detachment (less fibrotic matrix); conditions: compound concentration: 10 uM

Row | SMILES | day of extracellular matrix detachment from plate
1 | CC1(C)S[C@@H]2[C@H](NC(=O)C(C(=O)O)c3ccccc3)C(=O)N2[C@H]1C(=O)O (stereo not given in full) [Carbenicillin disodium] | 18
2 | CSc1nc2cc(Cl)c(Oc3cccc(Cl)c3Cl)cc2[nH]1 [Triclabendazole] | 13
3 | CN(C)/N=N/c1[nH]cnc1C(N)=O [Dacarbazine] | 11
4 | CCC[C@H](N[C@@H](C)C(=O)N1[C@H](C(=O)O)C[C@@H]2CCCC[C@@H]21)C(=O)OCC [Perindopril Erbumine] | 21 ± 1.7
5 | OC(CCN1CCCC1)(c1ccccc1)C1CCCCC1 (stereo not given) [Procyclidine HCl] | 16 ± 1.7
6 | C[C@]1(Cn2ccnn2)[C@H](C(=O)O)N2C(=O)C[C@H]2S1(=O)=O [Tazobactam] | 20 ± 1.7
7 | CC1(C)S[C@@H]2[C@H](NC(=O)Cc3ccccc3)C(=O)N2[C@H]1C(=O)O [Penicillin G Sodium] | 13
8 | CC1(C)[C@H](C(=O)O)N2C(=O)C[C@H]2S1(=O)=O [Sulbactam] | 10 ± 1.7
9 | CC1(C)[C@H](C(=O)O)N2C(=O)C[C@H]2S1(=O)=O [Sulbactam sodium] | 11 ± 1.7
10 | CC(C)(Oc1ccc(Cl)cc1)C(=O)O [Clofibric Acid] | 13
11 | CC(=O)O[C@]1(C(C)=O)CC[C@H]2[C@@H]3C[C@H](C)C4=CC(=O)C=C[C@]4(C)[C@@]3(F)[C@@H](O)C[C@@]21C [Fluorometholone Acetate] | 27.2 ± 3.5
12 | N#CC(c1ccc(Cl)cc1)c1c(Cl)cc(-n2ncc(=O)[nH]c2=O)cc1Cl (stereo not given) [Diclazuril] | 15.7 ± 6.3
13 | O=C(O)CCc1nc2ccccc2[nH]1 [Procodazole] | 13
14 | N#C/C(=C1/SC[C@@H](c2ccc(Cl)cc2Cl)S1)n1ccnc1 [Luliconazole] | 13
15 | C[N+]1(C)CCC(OC(=O)C(O)(c2ccccc2)C2CCCC2)C1 (stereo not given) [Glycopyrrolate] | 20.3 ± 2.9
16 | CCN(CC)CCOCCOC(=O)C(CC)(CC)c1ccccc1 [Oxeladin Citrate] | 13
17 | CN1C2=CC(=O)/C(=N\NC(N)=O)C=C2CC1S(=O)(=O)O (stereo not given) [Carbazochrome sodium sulfonate (AC-17)] | 16.7 ± 2.3
18 | C/C(O)=C(\C#N)C(=O)Nc1ccc(C(F)(F)F)cc1 [Teriflunomide] | 13
19 | C[C@](N)(Cc1ccc(O)c(O)c1)C(=O)O [Methyldopa] | 10.3 ± 1.1
20 | NCCc1ccc(O)c(O)c1 [Dopamine HCl] | 15.7 ± 6.3
21 | C[C@@](Cc1ccc(O)c(O)c1)(NN)C(=O)O [Carbidopa] | 15.7 ± 6.3
22 | CO/N=C(\C(=O)N[C@@H]1C(=O)N2C(C(=O)O)=C(COC(N)=O)CS[C@H]12)c1ccco1 [Cefuroxime sodium] | 17
23 | NCCCCC(NC(=O)C1CCCN1C(=O)C1CSSCC(N)C(=O)NC(Cc2ccc(O)cc2)C(=O)NC(Cc2ccccc2)C(=O)NC(CCC(N)=O)C(=O)NC(CC(N)=O)C(=O)N1)C(=O)NCC(N)=O (stereo not given) [Lypressin Acetate] | 23 ± 1.7
24 | COc1cc(Nc2ncc3c(n2)-c2ccc(Cl)cc2C(c2c(F)cccc2OC)=NC3)ccc1C(=O)O [Alisertib (MLN8237)] | 25

Row | SMILES | day of extracellular matrix detachment from plate
25 | CC[C@H](NC(=O)[C@H](C)NC)C(=O)N1C[C@@H](O)C[C@H]1Cc1c(-c2[nH]c3cc(F)ccc3c2C[C@@H]2C[C@H](O)CN2C(=O)[C@H](CC)NC(=O)[C@H](C)NC)[nH]c2cc(F)ccc12 [Birinapant] | 19 ± 6.9
26 | CC(=O)O[C@]1(C(C)=O)CC[C@H]2[C@@H]3C[C@H](C)C4=CC(=O)CC[C@]4(C)[C@H]3CC[C@@]21C [Medroxyprogesterone acetate] | 19.3 ± 6.3
27 | [I-].[K+] [Potassium Iodide] | 15.7 ± 6.3
28 | CCN1CC(CCN2CCOCC2)C(c2ccccc2)(c2ccccc2)C1=O (stereo not given) [Doxapram HCl] | 18
29 | CN(C)CCc1c[nH]c2ccc(CS(=O)(=O)N3CCCC3)cc12 [Almotriptan Malate] | 19.3 ± 6.3
30 | NC(=O)Cc1cccc(C(=O)c2ccccc2)c1N [Nepafenac] | 14.3 ± 2.9
31 | CN1CCC(=C2c3ccccc3CCc3cccnc32)CC1 [Azatadine dimaleate] | 18
32 | Cc1ccc(NC(=O)c2ccc(CN3CCN(C)CC3)cc2)cc1Nc1nc(-c2cccnc2)cs1 [Masitinib (AB1010)] | 36
33 | CC(C)(C)c1nc(-c2cccc(NS(=O)(=O)c3c(F)cccc3F)c2F)c(-c2ccnc(N)n2)s1 | 32.5 ± 2.1
34 | CO/N=C(\C(=O)N[C@@H]1C(=O)N2C(C(=O)OCOC(=O)C(C)(C)C)=C(/C=C\c3scnc3C)CS[C@H]12)c1csc(N)n1 [Cefditoren pivoxil] | 15.7 ± 6.3
35 | CCOC(=O)[C@H](CCc1ccccc1)N[C@H]1CS[C@H](c2cccs2)CN(CC(=O)O)C1=O [Temocapril HCl] | 19.3 ± 6.3
36 | CCC[S+]([O-])c1ccc2[nH]c(NC(=O)OC)nc2c1 (stereo not given) [Albendazole Oxide] | 16
37 | CC1(C)S[C@@H]2[C@H](NC(=O)[C@H](N)c3ccc(O)cc3)C(=O)N2[C@H]1C(=O)O [Amoxicillin] | 16.7 ± 2.3
38 | CC1(C)S[C@@H]2[C@H](NC(=O)[C@H](N)c3ccc(O)cc3)C(=O)N2[C@H]1C(=O)O [Amoxicillin Sodium] | 15.7 ± 6.3
39 | CC(C)C(=O)Oc1ccc(CO)cc1[C@H](CCN(C(C)C)C(C)C)c1ccccc1 [Fesoterodine Fumarate] | 15.7 ± 6.3
40 | O=C(O)c1ccccc1 [Benzoic Acid] | 13
41 | Cc1nc(=O)c2cc(CN(C)c3ccc(C(=O)N[C@@H](CCC(=O)O)C(=O)O)s3)ccc2[nH]1 [Raltitrexed] | 25
42 | NS(=O)(=O)c1cc2c(cc1Cl)N=C(CSCc1ccccc1)NS2(=O)=O [Benzthiazide] | 13
43 | CC(=O)O[C@]1(C(C)=O)CC[C@H]2[C@@H]3C=C(Cl)C4=CC(=O)CC[C@]4(C)[C@H]3CC[C@@]21C [Chlormadinone acetate] | 26.2 ± 10
44 | CO[C@@H]1[C@@H](OC(N)=O)[C@@H](O)[C@H](Oc2ccc3c(O)c(NC(=O)c4ccc(O)c(CC=C(C)C)c4)c(=O)oc3c2C)OC1(C)C [Novobiocin Sodium] | 15.7 ± 6.3
45 | O=S(=O)(O)Oc1ccc(C(c2ccc(OS(=O)(=O)O)cc2)c2ccccn2)cc1 [Sodium Picosulfate] | 14.5 ± 4
46 | Cc1cccc(C)c1NC(=O)C1CCCCN1C (stereo not given) [Mepivacaine HCl] | 16.5 ± 6.2
47 | C[N+](C)(C)CCO.[Cl-] [Choline Chloride] | 13
48 | O=C(CCCCCCNC(=O)c1cnc(N(c2ccccc2)c2ccccc2)nc1)NO [Rocilinostat (ACY-1215)] | 27

Row | SMILES | day of extracellular matrix detachment from plate
49 | Cc1nnc(C(C)C)n1C1C[C@H]2CC[C@@H](C1)N2CC[C@H](NC(=O)C1CCC(F)(F)CC1)c1ccccc1 (stereo in doubt) [Maraviroc] | 12
50 | NC[C@H]1CC[C@H](C(=O)O)CC1 [Tranexamic Acid] | 23 ± 1.7
51 | CC1(O)CCC(C(C)(C)O)CC1 (stereo not given) [Terpin (hydrate)] | 17
52 | O=c1sn(-c2cccc3ccccc23)c(=O)n1Cc1ccccc1 [Tideglusib] | 18.7 ± 4
53 | CC1(C)Cc2c(-c3ccccc3)c(-c3ccc(Cl)cc3)c(CC(=O)O)n2C1 [Licofelone] | 16
54 | NC(=O)c1ccc(I)c([N+](=O)[O-])c1 [Iniparib (BSI-201)] | 12.3 ± 1.1
55 | CCOc1ccc(NC(C)=O)cc1 [Phenacetin] | 12
56 | CC(=O)Nc1ccccc1 [Acetanilide] | 10 ± 1.7
57 | CC(=O)Nc1ccc(O)cc1 [Acetaminophen] | 11
58 | C=C1[C@H](CO)[C@@H](O)C[C@@H]1n1cnc2c(=O)[nH]c(N)nc21 [Entecavir Hydrate] | 12.7 ± 2.9
59 | CCOc1nc2cccc(C(=O)OCc3oc(=O)oc3C)c2n1Cc1ccc(-c2ccccc2-c2noc(=O)[nH]2)cc1 [Azilsartan Medoxomil] | 19 ± 1.7
60 | CCCCCC(=O)O[C@]1(C(C)=O)CC[C@H]2[C@@H]3CCC4=CC(=O)CC[C@]4(C)[C@H]3CC[C@@]21C [Hydroxyprogesterone caproate] | 20
61 | C[C@@H]1C[C@H]2[C@@H]3CCC4=CC(=O)C=C[C@]4(C)[C@@]3(Cl)[C@@H](O)C[C@]2(C)[C@@]1(OC(=O)c1ccco1)C(=O)CCl [Mometasone furoate] | 29.5 ± 7.1
62 | C[C@H](Cc1cc2c(c(C(N)=O)c1)N(CCCO)CC2)NCCOc1ccccc1OCC(F)(F)F [Silodosin] | 11
63 | CCCC(=O)OCOC(=O)C1=C(C)NC(C)=C(C(=O)OC)C1c1cccc(Cl)c1Cl (stereo not given) [Clevidipine Butyrate] | 19.3 ± 6.3
64 | CC(=O)OCC(=O)[C@H]1CC[C@H]2[C@@H]3CCC4=CC(=O)CC[C@]4(C)[C@H]3CC[C@]12C [Deoxycorticosterone acetate] | 13
65 | C=C1/C(=C\C=C2/CCC[C@]3(C)[C@@H]([C@H](C)CCCC(C)C)CC[C@@H]23)C[C@@H](O)C[C@@H]1O [Alfacalcidol] | 36
66 | CCCCCCCC(=O)N[C@H](CN1CCCC1)[C@H](O)c1ccc2c(c1)OCCO2 [Eliglustat Tartrate] | 18.3 ± 7.6
67 | COc1ccc(-c2ccc3cc(C(=O)O)ccc3c2)cc1C12CC3CC(CC(C3)C1)C2 [Adapalene] | 16
68 | Cc1c(F)cc(C(=O)NC2CC2)cc1-c1ccc(C(=O)NCC(C)(C)C)cn1 | 16 ± 1.4
69 | CCCCCCCCCCCCCCCC(=O)O[C@@H]1[C@@H](O)[C@@H](O)[C@@H]([C@H](NC(=O)[C@@H]2C[C@@H](CCC)CN2C)[C@H](C)Cl)O[C@@H]1SC [Clindamycin palmitate HCl] | 18
70 | Cc1cn([C@H]2O[C@@H](CO)[C@H](O)[C@H]2F)c(=O)[nH]c1=O [Clevudine] | 15.3 ± 2.3
